Measurements published in PubChem BioAssay.
Where “and” joins values, the source holds several entries; their conditions need not be identical. Identical values can stand only once. Results filed as inconclusive are left out. Calls of active or inactive are those of the source.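 The calls were made as follows, unless noted: active = normalized viability below 100% at a tested concentration; inactive = the rest.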

Tests used:
[1] = viability loss in pontine glioma line – cell-based, SU-DIPG-XVII, MIPE5.0, CellTiter-Glo, qHTS, dose response (AID 1347060; cut-off not given, nearly all actives have AC50 up to about 26 µM;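 as to AC50: cells exposed to compound for 48 hours before viability readout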); details: CellTiter-Glo ATP luminescence
[2] = viability loss in pontine glioma line – cell-based, SU-DIPG-XIII, MIPE4.0, CellTiter-Glo, qHTS, dose response (AID 1347061; cut-off not given, nearly all actives have AC50 up to about 37 µM;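 also: cells exposed to compound for 48 hours before readout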); details: CellTiter-Glo ATP luminescence
[3] = viability loss in pontine glioma line – cell-based, JHH-DIPG-1, MIPE4.0, CellTiter-Glo, qHTS, dose response (AID 1347062; cut-off not given, nearly all actives have AC50 up to about 27 µM;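 as to AC50: cells exposed to compound for two days before readout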); details: JHH-DIPG-1 viability, CellTiter-Glo ATP luminescence
[4] = viability loss in pontine glioma line – cell-based, SU-DIPG-IV, MIPE4.0, CellTiter-Glo, qHTS, dose response (AID 1347063; cut-off not given, nearly all actives have AC50 up to about 30 µM;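 also: compound exposure lasted 48 hours before the viability readout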); details: CellTiter-Glo ATP luminescence
[5] = viability loss in pontine glioma line – cell-based, SU-DIPG-XIII, MIPE5.0, CellTiter-Glo, qHTS, dose response (AID 1347064; cut-off not given, nearly all actives have AC50 up to about 23 µM;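 as to AC50: cells exposed to compound for 48 hours before the viability read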); details: CellTiter-Glo ATP luminescence
[6] = viability loss in pontine glioma line – cell-based, SU-DIPG-XXV, MIPE5.0, CellTiter-Glo, qHTS, dose response (AID 1347065; cut-off not given, nearly all actives have AC50 up to about 26 µM;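 also: cells exposed to compound for 48 hours before ATP readout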); details: CellTiter-Glo ATP luminescence
[7] = JHH-DIPG-1 glioma cell viability, MIPE5.0 library, CellTiter-Glo luminescence, qHTS (AID 1347067; cut-off not given, nearly all actives have AC50 up to about 26 µM;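 also: cells exposed to compound for 48 hours before readout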); details: JHH-DIPG-1 glioma viability, CellTiter-Glo ATP luminescence
[8] = growth inhibition of DIPG cells – cell-based, MIPE4.0 library, CellTiter-Glo luminescence, qHTS (AID 1347066; cut-off not given, nearly all actives have AC50 up to about 30 µM;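 also: cells exposed to compound for 48 hours before readout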); details: SU-DIPG-VI viability, CellTiter-Glo ATP luminescence
[9] = viability loss with induced miR-34 in A549 – imaging, A549 dox-inducible miR-34, nuclei and caspase counts, primary screen (AID 1347080;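 active = compounds whose cell count with miR-34 switched on is under 0.7 times the count with it off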); details: A549 miR-34 inducible, Hoechst nuclei count, 48 h
[10] = compounds altering HSF1 focus formation in cells – imaging, Selleck Cancer Library (AID 1347162; in the data active = plate-normalised HSF1 focus index below about 0.46); details: human cells, HSF1 nuclear foci imaging, at 10 µM; SSMD: measured here: HSF1 foci SSMD mean; cell count: measured here: cell number; plate-normalised HSF1 focus index: stronger effect = lower value
[11] = MELAS cybrid and Rieske KO viability enhancers – cell-based, MELAS cybrids, Rieske KO mouse fibroblasts, CellTiter-Glo, primary screen (AID 1508586;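 active = mean z-score across replicates of 1.96 or higher in either the MELAS or the Rieske mutant cell line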;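 also: z relative to plate mean and SD of compound and empty wells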); details: low glucose
[12] = drug combination growth inhibition, ovarian cancer – cell-based, oncology-focused library, rucaparib conditional, profiling panel (AID 1508598); details: patient-derived ovarian cancer cells, CellTiter-Glo viability, 144 h, stronger effect = lower value
[13] = growth inhibition of DIPG cells – cell-based, MIPE5.0 library, qHTS (AID 1347068; cut-off not given, nearly all actives have IC50 up to about 30 µM;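 as to IC50: cells exposed to compound for 48 hours before viability readout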); details: SU-DIPG-XXV viability
[14] = stronger effect = lower value, cell number ratio, induced over uninduced
[15] = measured here: relative caspase fold change +Dox/-Dox
[16] = measured here: total cells with miR-34 induction, stronger effect = lower value
[17] = measured here: total cells without miR-34 induction
[18] = MELAS cybrid survival, CellTiter-Glo 48 h, stronger effect = higher value
[19] = Rieske KO mouse fibroblast survival, CellTiter-Glo 72 h

CC[C@H]1OC(=O)[C@H](C)C(=O)[C@H](C)[C@@H](O[C@H]2O[C@H](C)C[C@H](N(C)C)[C@H]2O)[C@](C)(OC)C[C@@H](C)C(=O)[C@H](C)[C@H]2N(CCCCn3cnc(-c4cccnc4)c3)C(=O)O[C@]12C
inactive: outcome [2] | outcome [3] | outcome [4] | outcome [5] | outcome [6] | outcome [7]
active: AC50 [1] 26300 nM

Oc1cccc(-c2nc(N3CCOCC3)c3oc4ncccc4c3n2)c1
2190 and 1580: cell count [9, 17]
0.551 and 1.05: fold change [9, 15]
7310: cell count [10]
-0.00105: z-score [11, 19]
2320 and 1430: cell count [9, 16]
-4.03: SSMD [10]
active: AC50 [1] 525 nM | AC50 [2] 1210 nM | AC50 [3] 215 nM | AC50 [4] 42.9 nM | AC50 [5] 332 nM | AC50 [6] 186 nM | AC50 [8] 3820 nM | AC50 [7] 5250 nM | z-score [11, 18] 2.46 | viability ([12]; at 0.00122 µM, OCI-P5x cells, without rucaparib) 98.5% | viability ([12]; at 0.00488 µM, OCI-C5x cells, with rucaparib 10 µM, 100% = cells with rucaparib alone) 75.7% | viability ([12]; at 0.00488 µM, OCI-C5x cells, without rucaparib) 93.3% | viability ([12]; at 0.0195 µM, OCI-C5x cells, with rucaparib 10 µM, 100% = cells with rucaparib alone) 79.3% | viability ([12]; at 0.0195 µM, OCI-C5x cells, without rucaparib) 72.3% | viability ([12]; at 0.0781 µM, OCI-P5x cells, with rucaparib 20 µM, 100% = cells with rucaparib alone) 97.5% | viability ([12]; at 0.0781 µM, OCI-P5x cells, without rucaparib) 96.9% | viability ([12]; at 0.313 µM, OCI-P5x cells, with rucaparib 20 µM, 100% = cells with rucaparib alone) 73.1% | viability ([12]; at 0.313 µM, OCI-P5x cells, without rucaparib) 95.8% | viability ([12]; at 1.25 µM, OCI-C5x cells, with rucaparib 10 µM, 100% = cells with rucaparib alone) 78.6% | viability ([12]; at 1.25 µM, OCI-C5x cells, without rucaparib) 86.7% | viability ([12]; at 1.25 µM, OCI-P5x cells, with rucaparib 20 µM, 100% = cells with rucaparib alone) 45.8% | viability ([12]; at 1.25 µM, OCI-P5x cells, without rucaparib) 65.7% | viability ([12]; at 5 µM, OCI-C5x cells, with rucaparib 10 µM, 100% = cells with rucaparib alone) 60.3% | viability ([12]; at 5 µM, OCI-C5x cells, without rucaparib) 69.5% | viability ([12]; at 5 µM, OCI-P5x cells, with rucaparib 20 µM, 100% = cells with rucaparib alone) 40.3% | viability ([12]; at 5 µM, OCI-P5x cells, without rucaparib) 48.6%
inactive: fold change [9, 14] 1.06 and 0.903 | plate-normalised HSF1 focus index [10] 0.749 | viability ([12]; at 0.000305 µM, OCI-C5x cells, with rucaparib 10 µM, 100% = cells with rucaparib alone) 109% | viability ([12]; at 0.000305 µM, OCI-C5x cells, without rucaparib) 110% | viability ([12]; at 0.000305 µM, OCI-P5x cells, with rucaparib 20 µM, 100% = cells with rucaparib alone) 120% | viability ([12]; at 0.000305 µM, OCI-P5x cells, without rucaparib) 103% | viability ([12]; at 0.00122 µM, OCI-C5x cells, with rucaparib 10 µM, 100% = cells with rucaparib alone) 109% | viability ([12]; at 0.00122 µM, OCI-C5x cells, without rucaparib) 104% | viability ([12]; at 0.00122 µM, OCI-P5x cells, with rucaparib 20 µM, 100% = cells with rucaparib alone) 117% | viability ([12]; at 0.00488 µM, OCI-P5x cells, with rucaparib 20 µM, 100% = cells with rucaparib alone) 106% | viability ([12]; at 0.00488 µM, OCI-P5x cells, without rucaparib) 103% | viability ([12]; at 0.0195 µM, OCI-P5x cells, with rucaparib 20 µM, 100% = cells with rucaparib alone) 113% | viability ([12]; at 0.0195 µM, OCI-P5x cells, without rucaparib) 100% | viability ([12]; at 0.0781 µM, OCI-C5x cells, with rucaparib 10 µM, 100% = cells with rucaparib alone) 103% | viability ([12]; at 0.0781 µM, OCI-C5x cells, without rucaparib) 107% | viability ([12]; at 0.313 µM, OCI-C5x cells, with rucaparib 10 µM, 100% = cells with rucaparib alone) 123% | viability ([12]; at 0.313 µM, OCI-C5x cells, without rucaparib) 114%

Cc1ccc(-c2ncn(-c3ccc(Nc4nccc(-c5cccc(N6CCOCC6)c5)n4)cc3)n2)cn1
active: AC50 [1] 2350 nM | AC50 [2] 83.3 nM | AC50 [3] 93.5 nM | AC50 [4] 118 nM | AC50 [5] 2630 nM | AC50 [6] 2950 nM | AC50 [7] 2630 nM | IC50 [13] 16600 nM

CC(C)c1cc(C(=O)N2Cc3ccc(CN4CCN(C)CC4)cc3C2)c(O)cc1O
-0.499: z-score [11, 19]
0.921: fold change [9, 15]
1780: cell count [9, 16]
inactive: fold change [9, 14] 0.888
2010: cell count [9, 17]
active: AC50 [1] 468 nM | AC50 [2] 1180 nM | AC50 [3] 296 nM | AC50 [4] 526 nM | AC50 [5] 742 nM | AC50 [6] 525 nM | AC50 [7] 661 nM | IC50 [13] 1480 nM | z-score [11, 18] 2.68

N[C@@]1(C(=O)O)CS(=O)(=O)[C@H]2[C@H](C(=O)O)[C@H]21
inactive: outcome [1] | outcome [2] | outcome [3] | outcome [4] | outcome [5] | outcome [8] | outcome [7] | outcome [13]

COc1ccccc1N1CCN(CCN(C(=O)C2CCCCC2)c2ccccn2)CC1
8900 and 8750: cell count [9, 16]
0.432: z-score [11, 19]
9340 and 10000: cell count [9, 17]
inactive: outcome [1] | outcome [2] | outcome [3] | outcome [4] | outcome [5] | outcome [8] | outcome [13] | fold change [9, 14] 0.953 and 0.872 | z-score [11, 18] -0.378
0.882 and 0.761: fold change [9, 15]
